Assay outcomes from PubChem.
Mcl1 Noxa PPI: disrupts binding of human Mcl-1 to Noxa peptide. inhibition, % at 21.7 µM. 220,000 compounds, 1.5% hits. TR-FRET Mcl-1/Noxa peptide binding, 2 h. Q07820. AID 1022;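 active means compounds that cut the protein-peptide binding signal by more than 50% relative to plate controls in a single-dose test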;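 further: His-tagged Mcl-1 with rhodamine Noxa BH3 peptide and terbium anti-His antibody; 0% = Mcl-1 plus Noxa peptide wells and 100% = peptide-only wells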
Target sequence (Q07820 whole entry, looked up): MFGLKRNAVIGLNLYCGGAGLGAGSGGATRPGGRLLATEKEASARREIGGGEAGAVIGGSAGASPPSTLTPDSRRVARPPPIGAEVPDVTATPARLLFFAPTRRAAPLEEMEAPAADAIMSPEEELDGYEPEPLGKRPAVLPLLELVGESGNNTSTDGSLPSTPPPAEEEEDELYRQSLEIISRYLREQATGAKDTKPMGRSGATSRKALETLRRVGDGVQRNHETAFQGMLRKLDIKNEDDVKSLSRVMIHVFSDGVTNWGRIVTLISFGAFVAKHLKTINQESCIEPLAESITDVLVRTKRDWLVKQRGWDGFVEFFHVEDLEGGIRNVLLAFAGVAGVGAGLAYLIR
Mcl-1 Bim block: human Bim-Mcl-1 interaction inhibition. Q07820. Bead-based flow cytometry, Bim peptide-Mcl-1 binding. 190,000 compounds, 0.1% hits. inhibition, % at 10 µM. AID 1009; in the data active means inhibition above about 40%;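 further: 0% = no compound tracer wells and 100% = peptide blocker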
m-calpain inh: blocks pig calpain II enzyme activity | purified calpain II, fluorogenic peptide substrate, 30 min | inhibition, % at 16 µM | 220,000 compounds, 0.37% hits;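 active means inhibition above about 50%, limit read from the data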
TNF necrop inh: blocks TNF-alpha induced death of Jurkat FADD-/- cells; Jurkat FADD-/- TNF necroptosis rescue, ATP luminescence, 24 h; 0 = TNF only, 100 = no-TNF cells; activation (protection from cell death), % at 10 µM; 220,000 compounds, 0.068% hits;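 active means activation, meaning protection from cell death, of at least 50% relative to plate controls; inactive means activation below 50%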;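 further: necroptosis triggered by 40 ng/mL TNF-alpha added together with compound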
Mcl1-Bid inh: Mcl-1/Bid interaction inhibition | TR-FRET Mcl-1/Bid-Dy647 peptide binding, 1536-well | inhibition, % at 21.7 µM | 220,000 compounds, 0.97% hits | AID 1021;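 active means compounds that cut the binding signal by more than half at the single screening dose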;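 further: His-tagged Mcl-1 with europium anti-His antibody binding Bid BH3 peptide; 0% = Mcl-1 plus peptide wells and 100% = peptide-only wells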
L929 necroptosis: L929 zVAD cell death inhibition; viability rescue, % at 10 µM; L929 zVAD necroptosis rescue, ATP luminescence, 24 h; with zVAD 60 µM; 220,000 compounds, 0.38% hits;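 active means activation, scaled between plate controls, above about 75%, limit read from the data; inactive means activation under that limit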;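 further: 0% = zVAD with DMSO and 100% = DMSO alone without zVAD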
Numbers without * were called inactive; i = inactive; · = no result shown. Compounds with a hit are over-represented: about 2.8% of the library has one in this group of screens.

SMILES	Mcl1 Noxa PPI	Mcl-1 Bim block	m-calpain inh	TNF necrop inh	Mcl1-Bid inh	L929 necroptosis
CC(=O)n1cc(C(C[N+](=O)[O-])SCCN)c2ccccc21 (centres undefined)	52.8*	-8.0	-20.6	-12.2	53.2*	-0.1
COc1ccc(NC(=O)C(OC)c2ccccc2)cc1Cl (centres undefined)	9.5	-3.0	-5.7	50.3*	-16.6	3.2
Cc1ccccc1Nc1nc(N)nc(COC(=O)C(NC(=O)c2ccco2)C(C)C)n1 (centres undefined)	-12.1	0.0	-2.5	-2.3	-17.4	0.5
Cc1occc(=O)c1OC(=O)Nc1ccccc1	3.5	2.0	9.1	-0.4	-44.7	0.9
O=C(CN1C(=O)c2cccc3cccc1c23)Nc1ccc(S(=O)(=O)N2CCOCC2)cc1	-147.9	4.0	-207.5	-3.0	90.4*	0.1
CCC(=O)NC(c1cccs1)c1cc([N+](=O)[O-])c2cccnc2c1O (centres undefined)	-7.3	2.0	-41.3	0.0	0.9	0.4
COc1ccc2c(c1)CCC(C)N2C(=O)C(=O)c1c[nH]c2ccccc12 (centres undefined)	1.6	·	-6.5	-6.4	-8.3	0.7
Cc1cnc(NC(=O)C2(c3ccccc3)CC2)s1	1.6	1.0	4.2	62.9*	-5.5	3.1
Cc1[nH]n(C(N)=S)c(=O)c1N=Nc1ccc2ccccc2c1	-16.9	2.0	7.6	-0.8	-122.6	4.4
O=C1ON=C(c2cccc([N+](=O)[O-])c2)/C1=C/c1ccc(O)cc1	66.1*	0.0	-11.7	-1.5	-50.5	-1.2
CC(C)Oc1ccc(C2C(C(=O)c3ccco3)=C(O)C(=O)N2CCCN(C)C)cc1 (centres undefined)	·	·	·	-1.5	·	0.1
O=c1cc(N2CCCCC2)c(-c2ccccc2)nn1Cc1ccc(Cl)cc1Cl	-14.7	0.0	53.9*	-3.7	-20.7	0.8
COc1cc(/C=N/n2cnc3c(sc4nc(C)cc(C)c43)c2=O)ccc1O	-10.9	·	-36.7	2.2	15.0	0.7
O=c1c2cnn(-c3ccccc3)c2nc(-c2ccco2)n1-c1ccccc1	23.2	2.0	-49.2	-6.0	58.4*	0.9
CN1CCc2cccc3c2[C@@H]1Cc1ccc(O)c(O)c1-3	91.6*	10.0	-18.3	-12.2	9.2	2.5
CN(C)S(=O)(=O)c1ccc(NC(=O)/C=C/c2ccccc2Cl)cc1	3.4	-1.0	-13.7	4.5	-26.7	41.2
CCOCCCNC(=O)NC(=O)CN1CCN(S(=O)(=O)c2ccc3c(c2)OCCO3)CC1	-9.2	0.0	-11.5	0.4	-23.0	0.2
O=C(Nc1ccc(N2CCCC2)cc1)C(c1ccccc1)c1ccccc1	·	0.0	19.1	2.3	-0.7	-0.1
Cc1cc(/C=N/n2c(COc3ccccc3)nc3ccccc3c2=O)c(O)c([N+](=O)[O-])c1	99.7*	0.0	6.3	-1.6	-16.9	1.9
COc1ccc(NC(=O)CN2CCOCC2)cc1	-2.6	-3.0	-31.2	0.3	71.4*	-0.2
Cc1[nH]c2ccccc2c1/C=N/NC(N)=S	5.7	·	21.5	-2.5	-37.8	1.3
CC(C)c1cc(C(=O)NNC(=S)NCc2ccco2)c(O)c(C(C)C)c1	-55.0	-1.0	-88.8	0.9	-134.2	0.2
COc1cc(/C=C(\C#N)c2ccccn2)cc(OC)c1O	14.0	·	4.7	-10.2	-135.8	1.3
CCC(CC)NC(=O)COC(=O)c1cc(Br)ccc1Cl	-0.5	3.0	13.7	0.0	97.0*	-1.0
NC(=S)n1[nH]c(-c2ccc([N+](=O)[O-])cc2)c(N=Nc2cccc([N+](=O)[O-])c2)c1=O	85.4*	1.0	-3.0	-1.0	82.5*	1.0
SMILES	Mcl1 Noxa PPI	Mcl-1 Bim block	m-calpain inh	TNF necrop inh	Mcl1-Bid inh	L929 necroptosis
COc1ccc(N2CCN(C(c3cccs3)C(C)NS(C)(=O)=O)CC2)cc1 (centres undefined)	15.9	-1.0	50.8*	0.6	-43.4	-1.5
N#CC1(NC(=O)CN2CCc3ccccc3C2)CCCC1	-6.5	-3.0	12.6	1.2	-8.5	0.7
CC(C)(C)OC(=O)N1CCC(CNC(=O)c2cccs2)CC1	4.8	·	-20.5	1.9	-34.6	0.6
O=C(Nc1cccc2ccccc12)N1CCN(c2ccccc2)CC1	1.4	-3.0	-5.7	0.2	-24.5	0.2
COC(=O)c1ccc2nc(NC(=O)C(C)(C)C)sc2c1	-19.4	-2.0	90.5*	-2.6	-1.9	0.0
O=C1CN(C(=O)CCCc2c[nH]c3ccccc23)c2ccccc2N1	1.6	0.0	-71.3	-5.7	-66.1	-0.4
Cc1cc(C)n2nc(Sc3ncccc3[N+](=O)[O-])nc2n1	-14.3	·	29.6	2.3	-21.0	-0.6
CC1CCCN(Cc2cnc(Cl)s2)C1 (centres undefined)	-14.6	-2.0	40.4	-1.4	-37.3	0.5
Cc1cc(C)c(N)c(C(=O)O)c1	12.8	·	-156.7	1.8	61.0*	-0.1
O=C(O)C1OC(Oc2c(-c3ccc(O)c(O)c3)oc3cc(O)cc(O)c3c2=O)C(O)C(O)C1O (centres undefined)	52.8*	0.0	5.7	-2.6	2.5	2.4
O=S(=O)(Nc1nc2ccccc2nc1NCC1CCCO1)c1cc(Cl)ccc1Cl (centres undefined)	-7.5	·	-6.1	1.2	-22.4	0.4
O=S(=O)(Nc1ccc(S(=O)(=O)N2CCCCC2)cc1)c1ccc(Br)s1	3.2	-3.0	-75.7	-1.2	30.2	1.1
Cc1nn(-c2ccc(Cl)c(Cl)c2)c(C)c1C(=O)O	-3.2	54.0*	-12.9	-0.9	-10.3	1.4
Cc1cc(C)cc(NS(=O)(=O)c2ccc3c(c2)c(=O)n(C)c(=O)n3C)c1	5.4	4.0	-23.8	-11.0	-10.8	8.6
CCCCC1C(=O)N(c2ccccc2)N(c2ccccc2)C1=O	26.4	5.0	-6.5	-1.2	56.1*	1.7
O=C1c2ccccc2C(=O)N1CCCCCc1nc(-c2ccccc2)no1	17.9	0.0	64.2*	-0.5	1.3	-0.1
O=C1COc2ccc(N3C(=O)C=CC3=O)cc2N1	56.7*	-3.0	-36.6	0.2	-35.1	-1.7
COc1ccc(OC)c(NC(=O)COC(=O)c2cc3c(s2)CCC3)c1	71.5*	95.0*	-108.0	1.3	-68.3	0.8
O=C(NNc1c(Cl)cccc1Cl)C1CCC1	6.6	·	-3.1	75.2*	-16.2	5.8
Cc1ccc(C)c(S(=O)(=O)Nc2cc(SCC(=O)O)c(O)c3ccccc23)c1	79.0*	4.0	16.2	-9.4	-15.9	5.7
Clc1ccc2nc(CN3CCCCC3)cn2c1	9.2	-3.0	-10.0	0.0	-2.2	0.7
O=C(Nc1ccc(S(=O)(=O)NC2=NCCCCC2)cc1)c1ccccc1Cl	2.8	·	-18.9	-0.8	-21.8	0.2
